Results as given in the supplement of paper PMC12632987.

Target: GABARAPL2, P60520
Experiment: median log2 fold change of GCK-ALFA target abundance (FLAG IP / Myc IP barcode read proportion) (log2 ratio); each designed protein is fused to an ALFA-tag nanobody in HEK293 cells to bring the named protein to FLAG-tagged glucokinase (GCK); Myc marks an untargeted standard; higher = target protein stabilised (more abundant)
Conditions: target protein: 3xFLAG-MCP-GCK-ALFA reporter; HEK293 landing pad (RPLP)
Outline: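 The readout is target abundance, the per-binder median log2 ratio of FLAG to Myc barcode read proportions. It came from HEK293 landing-pad cells carrying a recombined ALFA-nanobody-fused binder library, induced with 2 μg mL^−1 doxycycline and transfected with a plasmid for a FLAG-tagged target and a Myc-tagged standard. After 48 h, lysates were immunoprecipitated with anti-FLAG and anti-Myc, and circular RNA barcodes were reverse transcribed, amplified and sequenced. Each barcode needed a proportion of at least 10^−7 in both replicates and each binder at least 3 barcodes per replicate, a pseudocount of 10^−6 was added, and the replicates were pooled.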

Chain of GABARAPL2, P60520 (P60520 whole entry, the tested form may be a part): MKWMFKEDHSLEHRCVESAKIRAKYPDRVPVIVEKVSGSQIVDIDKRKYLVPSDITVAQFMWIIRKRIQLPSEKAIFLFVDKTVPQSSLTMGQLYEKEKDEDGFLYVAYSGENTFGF

Binder	median log2 fold change
GBRAPL2_0_7251 (protein) MEELLEELLSLSLEEAKKKIKELAEKVIKLIKEDPEKGLEEAEKLAKVFAEYLIETKNEELEKVIDEAIDKIVKEVAKIDPNKAAYIDAIIGSAIMEVES	-0.108
GBRAPL2_0_7254 (protein) MEKLLKELLSLSVEEAQKAIKEEAEKVVKYLKEDPEKGLEKAEELAEVFAELLKERKDEKLEETIEEAIDKIVKEAAKIDPNKAAYIAAIIGSALYEVES	0.0528
GBRAPL2_0_7255 (protein) LEEVLKKMKESSIEEAVELAKEEADRLVADPSVTPEEFEEAAVALLEVLAEKAKEEKTEEALELLEEAVDYLTELAKKVDPDVAAFIDTYGGSLLYELEE	-0.088
GBRAPL2_0_7259 (protein) LEEVLEEMKELSIEEAAELAKKYVKELVADPSVTPEQFLEAAEALLEVLAEKVKEEKTEEALEIFDEAVDYFTEEAKKIDPETAAAVATYGGSLLYEIES	0.154
GBRAPL2_0_7253 (protein) KEELLEKLLSLSIEEAIKEVKKLAEEVIKYIKEKPEEGLKKAEELAEIFAELIEARKDEKLIKAVEEAIEKIVEEAKKIDPNEAAYIASIIGSALYEVES	0.152
GBRAPL2_106_7265 (protein) SGLEELLKLLEEALEKAKKLPEAFKKGDEEAVDELLELLDEATRLAIELGLDEVAALVAAAFDDVFAASEDPETAEEDFEEAIEDLEEAKELVEKRLEEE	-0.285
GBRAPL2_0_7248 (protein) MEELLKELLSLSTEERKKKIKELAKEAVKLIKEDPEKGLEAAIELAEVFAKVIEETKNEEIAEVVDEAIDLIVKEAAEVDPNAAAEIASIVGSALLELEM	0.0975
GBRAPL2_106_7264 (protein) EGLEKARKLAKEALEKAKKLPEAFKKGDEEAIDELLELLDELTRLAIELGLDEVAALVADAFDNVFAASEDPETAEEDLEEAIKDLEEALKLIEKKIKEL	-0.195
GBRAPL2_106_7267 (protein) EKLKELLKQLEELAKKIEELLKKADENDEELIDETLELLNEATRQAIEAGLDEVAALLADAFNHVFEAKENPEERKENLEEALKDVKEAIKLVKKKIKEA	0.226
GBRAPL2_0_7250 (protein) MEELLKELLSLSLEEAKKKIKELTEEVIKLIEKDPKKGLEKAIELAEIFAEYLIERKNEELEEVIDEAIDKLVKKVAEVDPNEAAYIDAIIGSAIMEVEG	-0.0651
GBRAPL2_0_7258 (protein) LEEILKEMKTLSIEEAAELAKEEAERLVADPSVTPDEFEAAAFAMLEVLAEKVKKEKTEEALEIFDEAVDHFTALAAKIDPLTAAAVATHGGSLIYEIES	-0.0288
GBRAPL2_106_7266 (protein) EKLEELKKLLEEALELAKKLPEAFKAGDEEAIDELLDLLDEATRLAIELGLDEVAALVADAFDNVFAASEDPETAEEDFKEAIKNLEEALKLVEEELKKL	0.00104
GBRAPL2_106_7269 (protein) EELKELLEKLKELKEKIEELLEKAEEKDEELYDETIELADEVTRLAIELGLDEVAALIADAANDIFEALENPEERKEDLEEALEDVEEAIKLVEEEIKKE	-0.274
GBRAPL2_0_7241 (protein) MEELLKRLLSLSLEEAKAEIKRLAEEVIKLIKEDPEKGKKEAEELVEVFAEYLIKSKNEELLEVIEEEVDKIVKEVAKIDPNFAAYLDSIIGSAIAEVES	0.00211
GBRAPL2_128_7272 (protein) MKLVEITINIKDEESYNLAIEILDRIAEKSSPEVADLADAAKDAAEIAAENGYDEKVVVVDVLSEEEAEELKKIYEEIKKELGEEKVKSVVELEITDIEP	-0.21
GBRAPL2_0_7242 (protein) MEELLEELLSLSLEEAKARIRELAEEAIKLLKEDPEEGKKYAEELVEVFAEVLEKTKNEELREVIEEEVDRIVKEAAEIDPNFAAYLASIMGSAIYEVES	0.159

Binder	median log2 fold change
GBRAPL2_0_7246 (protein) MEELKKELLSLSLEEAKKKIKELAEKVIKLIKEDPEKGIEEAEKLTEVFAEVLVERKDEELKKVVEEAVEKIVEEVKKVDPKAAAYIDAIYGSALMEVEG	0.169
GBRAPL2_0_7256 (protein) LEEVLEEMKKLSIEEAAKLAKEYAEKLLADPSVTPEEFLEAIEKLLEVLAEKVKEEKTEEALEIFEEAVDYFTALAAKIDPNLAADVATYGGSLLYEIEE	0.0867
GBRAPL2_128_7271 (protein) KKIVEIDVDIKDEESYNLALEILDEISENSSPEVKKLADAAKDLVESAKEEGFGENVTAVDILSDEEAALLQKIYEEIKKKYGKEKVNSVVKLDISDVPP	-0.852
GBRAPL2_0_7260 (protein) MEEVLEKMKKLSLEEATKLAKEYLEKLRADPNVTKEEFEEAAEKLLEVLAEKAKKEKTEEALELFDEFVDYFTELAKKIDPNLAAYIASYGGSLLYEIES	0.248
GBRAPL2_0_7257 (protein) MEEVLKKMKELSIEEAAKLAKEEIEKLVADPSVTVEELEEAIEKLLEVLAEKVKEEKTEEALEILDEFVDYATELAAKVDPNLAAYVASYGGSLLYELEE	-0.0513
GBRAPL2_0_7243 (protein) MEELLKELLSLSLEEAKAAIKELAEEAIKLIREDPEKGIKYAEELMEVFAEVLEKRKDEELLKVIEEAVEKIVEEVAKVDPNEAAYIDAIFGSAVMEVEG	0.0124
GBRAPL2_0_7252 (protein) MEELLKELLSLSLEEAKAAIEKLAEEVIKLIEKDPEKGLKAAEELAEVFAEYLIERKNEELEEAIVKAIDKLVKEVAKVDPNKAAYIDSIIGSAIMEVEG	0.0463
GBRAPL2_0_7261 (protein) MEEVLEKMKKLSIEEAAKLAKEYLEKLRNDPSVTPEEFEEAALKILEVLAEKVKKEKTEEALEIFEELVDYATKLAAEIDPNLAAYIDSYGGSLIMELEE	0.0589
GBRAPL2_106_7268 (protein) KKLEEILEELEEALELVEELLERAEEKDEELLDETLELLDRVTRLAIEAGLDEVAALVADAANDVFAAEEDPENRKEYLERAKEDLEEAIKLVKEKIKEA	-0.012
GBRAPL2_0_7245 (protein) MEELLEKLLSLSLEEAKKKIKELAEKAIKLIKEDPEKGIKEAEKLAEVFAEVLEKRKDEELLKVIEEAIDKIVKEVAKVDPNAAAYIDAIFGSAIMEVEG	0.154
GBRAPL2_128_7270 (protein) MKIVELDVNVKDEESYELALEILDEIAKNSSPEVKDLAEAARDLVEEAKKRGFGENVTAVDILSDEDAEELKKIYEELKKKYGEEKVNSVLELEISDVPP	-0.268
GBRAPL2_0_7249 (protein) MEEELKELLSLSTEEAKKKIKEKAKEVIELIKKDPEEGLKAAEELAEIFAEYLEKTKNEELEEVIDEAIDEIVKEVAKVDPNEAAYIDAIIGSAIMEVEG	-0.0458
GBRAPL2_0_7247 (protein) MEELLKELLELSVEEAKKKIKELAKKAVELIKKDPEKGLEEAEKLAEVFAEYLEETKNEELAEAVDEAARLLVEEAEKVDPNAAAYIASEVGSALLDLEM	-0.0333
GBRAPL2_0_7263 (protein) LEKVLEEMKKLSIEEAKKLAKEYLEKLRDDPSVTPEEFLEAALKILDVLYEKVKKEKTEEALEIFEEFRDFAVELAAKVDPNIAAEVDSYAGSLIMELEE	0.11
GBRAPL2_0_7262 (protein) MEKVLEEMEKLSIEEAAKLAKEYAEKLKADPSVSPEQFEEAVLALLEVLYKKVKKEKTEKALEIFEEAVDYFTELAAEVDPNLAAYVDSYAGSLIMELEE	0.203
GBRAPL2_0_7244 (protein) MEELLKRLLSLSLEEAKKEIKELAEKVIKLIREKPEEGIKAAEELMEVFAEVLVERKDEELEEVVEEAVDAIVEEVAKVDPNAAAYIDAIFGSAIMEVEG	-0.291
